Compound in the assay: Nc1nc2c(ncn2[C@@H]2O[C@H](COP(=O)(O)OP(=O)(O)OP(=O)(O)O)[C@@H](O)[C@H]2O)c(=O)[nH]1 [guanosine triphosphate]
The experiment in a line: NP40-soluble protein abundance relative to vehicle (solubility fold change) (ratio); higher = more soluble protein in presence of GTP. The procedure: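 Solubility proteome profiling in Jurkat crude lysate. Lysate was treated with Mg-GTP (0.1-10 mM) for 10 min at room temperature and 3 min at 37 °C, then solubilised with 0.8% NP40 and benzonase, followed by ultracentrifugation. Proteins were quantified by TMT10 LC-MS/MS; the value is the NP40-soluble abundance relative to the NP40-processed vehicle, from 3 independent experiments.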

± gives the standard deviation of the averaged measurements. The full data set covers some 5,400 targets. This sample favours those with the largest changes.

Chain of UniProt Q9NTI5 (Q9NTI5 whole entry, one chain of several): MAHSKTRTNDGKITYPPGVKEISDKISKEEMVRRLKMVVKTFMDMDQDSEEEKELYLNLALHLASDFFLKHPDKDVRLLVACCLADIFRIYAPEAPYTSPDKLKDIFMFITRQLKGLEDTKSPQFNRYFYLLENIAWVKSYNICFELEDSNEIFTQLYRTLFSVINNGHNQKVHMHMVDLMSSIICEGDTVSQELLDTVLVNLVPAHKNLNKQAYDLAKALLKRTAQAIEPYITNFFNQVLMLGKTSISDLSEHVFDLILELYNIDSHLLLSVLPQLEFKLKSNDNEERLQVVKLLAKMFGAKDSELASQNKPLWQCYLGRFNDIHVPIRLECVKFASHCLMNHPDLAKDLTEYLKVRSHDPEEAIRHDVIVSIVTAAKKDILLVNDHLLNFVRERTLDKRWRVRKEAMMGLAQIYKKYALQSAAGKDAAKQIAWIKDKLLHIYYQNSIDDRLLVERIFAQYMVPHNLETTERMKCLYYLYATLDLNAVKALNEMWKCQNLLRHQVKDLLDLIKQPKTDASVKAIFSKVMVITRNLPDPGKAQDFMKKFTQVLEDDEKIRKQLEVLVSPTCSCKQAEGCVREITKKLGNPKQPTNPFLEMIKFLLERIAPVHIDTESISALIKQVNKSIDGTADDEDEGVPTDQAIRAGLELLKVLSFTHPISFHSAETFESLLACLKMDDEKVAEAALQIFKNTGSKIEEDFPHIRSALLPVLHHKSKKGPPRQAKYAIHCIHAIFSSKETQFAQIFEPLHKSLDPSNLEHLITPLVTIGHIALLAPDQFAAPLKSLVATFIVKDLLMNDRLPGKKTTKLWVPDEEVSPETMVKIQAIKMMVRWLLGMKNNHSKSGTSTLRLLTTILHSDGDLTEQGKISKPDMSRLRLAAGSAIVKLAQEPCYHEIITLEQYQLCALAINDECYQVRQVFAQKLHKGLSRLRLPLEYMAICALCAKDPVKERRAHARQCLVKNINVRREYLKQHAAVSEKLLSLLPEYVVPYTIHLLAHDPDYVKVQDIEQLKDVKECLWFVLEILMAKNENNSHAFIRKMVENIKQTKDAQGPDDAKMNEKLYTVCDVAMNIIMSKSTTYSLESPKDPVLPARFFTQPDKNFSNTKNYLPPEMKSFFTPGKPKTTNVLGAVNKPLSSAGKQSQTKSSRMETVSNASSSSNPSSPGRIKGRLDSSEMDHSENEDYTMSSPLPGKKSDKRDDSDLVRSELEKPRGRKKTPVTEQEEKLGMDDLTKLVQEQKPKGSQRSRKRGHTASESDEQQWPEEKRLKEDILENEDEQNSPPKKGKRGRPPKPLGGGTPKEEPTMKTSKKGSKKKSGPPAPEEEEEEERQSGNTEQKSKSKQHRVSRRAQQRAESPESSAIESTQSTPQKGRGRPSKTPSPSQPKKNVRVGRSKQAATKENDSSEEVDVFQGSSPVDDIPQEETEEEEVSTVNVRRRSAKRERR
Chain of UniProt Q96SY0 (Q96SY0 whole entry, one chain of several): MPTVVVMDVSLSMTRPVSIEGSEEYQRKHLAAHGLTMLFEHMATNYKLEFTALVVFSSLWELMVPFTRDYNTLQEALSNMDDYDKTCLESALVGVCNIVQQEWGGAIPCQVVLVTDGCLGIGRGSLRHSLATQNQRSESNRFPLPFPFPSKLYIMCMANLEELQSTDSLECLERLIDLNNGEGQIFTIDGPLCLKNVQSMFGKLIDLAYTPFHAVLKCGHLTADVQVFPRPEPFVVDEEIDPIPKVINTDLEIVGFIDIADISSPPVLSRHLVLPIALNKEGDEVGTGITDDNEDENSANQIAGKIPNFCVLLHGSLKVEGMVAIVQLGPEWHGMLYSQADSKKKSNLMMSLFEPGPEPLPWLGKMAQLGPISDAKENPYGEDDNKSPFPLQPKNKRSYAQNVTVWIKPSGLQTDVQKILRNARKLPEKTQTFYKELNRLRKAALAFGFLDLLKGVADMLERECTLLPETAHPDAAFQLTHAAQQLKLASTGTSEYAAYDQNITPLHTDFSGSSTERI
Chain of UniProt Q9Y624 (Q9Y624 whole entry, one chain of several): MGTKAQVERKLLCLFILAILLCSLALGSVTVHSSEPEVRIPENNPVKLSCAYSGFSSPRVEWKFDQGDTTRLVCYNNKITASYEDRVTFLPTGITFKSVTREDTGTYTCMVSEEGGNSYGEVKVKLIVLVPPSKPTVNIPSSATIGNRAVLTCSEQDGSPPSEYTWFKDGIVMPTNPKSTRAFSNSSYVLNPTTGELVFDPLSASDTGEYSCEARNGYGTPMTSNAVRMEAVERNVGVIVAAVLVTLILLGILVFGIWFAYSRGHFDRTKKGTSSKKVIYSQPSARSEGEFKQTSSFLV
Chain of UniProt Q14202 (Q14202 whole entry, one chain of several): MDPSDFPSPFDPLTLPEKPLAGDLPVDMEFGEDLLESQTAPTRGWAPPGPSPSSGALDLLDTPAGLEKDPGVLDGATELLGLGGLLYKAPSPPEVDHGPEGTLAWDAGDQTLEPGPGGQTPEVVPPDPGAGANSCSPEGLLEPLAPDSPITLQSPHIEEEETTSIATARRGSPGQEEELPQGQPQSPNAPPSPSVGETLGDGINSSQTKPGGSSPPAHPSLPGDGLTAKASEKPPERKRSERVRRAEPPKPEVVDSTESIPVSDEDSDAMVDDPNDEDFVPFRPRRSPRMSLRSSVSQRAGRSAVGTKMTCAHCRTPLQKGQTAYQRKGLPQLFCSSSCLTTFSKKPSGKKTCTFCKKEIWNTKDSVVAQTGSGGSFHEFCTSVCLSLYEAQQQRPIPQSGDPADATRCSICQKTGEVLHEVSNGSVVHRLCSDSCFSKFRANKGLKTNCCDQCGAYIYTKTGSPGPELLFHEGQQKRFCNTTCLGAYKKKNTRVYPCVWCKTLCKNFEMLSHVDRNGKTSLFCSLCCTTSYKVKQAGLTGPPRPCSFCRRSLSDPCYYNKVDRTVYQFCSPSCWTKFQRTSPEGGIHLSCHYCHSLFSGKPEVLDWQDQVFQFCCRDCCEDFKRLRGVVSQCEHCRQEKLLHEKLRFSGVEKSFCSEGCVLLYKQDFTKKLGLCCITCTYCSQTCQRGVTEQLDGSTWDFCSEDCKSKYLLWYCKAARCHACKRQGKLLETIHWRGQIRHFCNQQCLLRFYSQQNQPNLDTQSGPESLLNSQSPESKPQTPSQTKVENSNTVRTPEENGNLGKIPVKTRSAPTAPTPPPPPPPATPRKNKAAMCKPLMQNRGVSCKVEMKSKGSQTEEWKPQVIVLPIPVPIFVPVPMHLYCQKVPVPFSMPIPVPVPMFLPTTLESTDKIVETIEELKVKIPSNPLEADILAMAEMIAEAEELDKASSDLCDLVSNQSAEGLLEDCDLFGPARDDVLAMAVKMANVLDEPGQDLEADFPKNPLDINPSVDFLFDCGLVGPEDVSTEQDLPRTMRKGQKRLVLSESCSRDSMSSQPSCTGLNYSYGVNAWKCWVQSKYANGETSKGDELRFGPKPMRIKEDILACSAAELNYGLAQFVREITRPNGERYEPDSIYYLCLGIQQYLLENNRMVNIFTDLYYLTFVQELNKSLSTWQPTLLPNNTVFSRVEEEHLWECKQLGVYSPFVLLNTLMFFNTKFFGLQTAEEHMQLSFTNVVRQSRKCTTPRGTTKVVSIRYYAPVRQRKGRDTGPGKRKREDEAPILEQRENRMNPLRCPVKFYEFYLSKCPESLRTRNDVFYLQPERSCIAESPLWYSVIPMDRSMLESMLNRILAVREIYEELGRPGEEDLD

“A6NHB5|A6NHN7|Q14202|Q14202-2 (UniProt Q14202)”: the NP40-soluble protein abundance by setting is: (concentration: 0.1mM) 1.08 ± 0.056; (concentration: 0.5mM) 1.12 ± 0.075; (concentration: 1mM) 1.18 ± 0.092; (concentration: 2mM) 1.31 ± 0.14; (concentration: 4mM) 1.37 ± 0.16; (concentration: 6mM) 1.4 ± 0.15. Besides, the NP40-soluble protein abundance (concentration: 8mM) was found to be 1.46 ± 0.15 and the NP40-soluble protein abundance (concentration: 10mM) is 1.42 ± 0.16.
Turning to “H0UI80|Q8IXH7|Q8IXH7-4|X6RLT1 (UniProt X6RLT1+Q8IXH7+H0UI80)”, the NP40-soluble protein abundance (concentration: 0.1mM) was found to be 1.01 ± 0.017; the NP40-soluble protein abundance (concentration: 0.5mM) amounted to 0.973 ± 0.038; the NP40-soluble protein abundance (concentration: 1mM) was 0.965 ± 0.024; the NP40-soluble protein abundance (concentration: 2mM) came to 0.968 ± 0.012; the NP40-soluble protein abundance (concentration: 4mM) came to 0.981 ± 0.011; the NP40-soluble protein abundance (concentration: 6mM) turned out to be 0.978 ± 0.01. Besides, the NP40-soluble protein abundance runs as follows: (concentration: 8mM) 0.97 ± 0.039; (concentration: 10mM) 0.95 ± 0.0096.
On to “A0A087WY82|Q9Y624|Q9Y624-2 (UniProt Q9Y624)”, for which the NP40-soluble protein abundance (concentration: 0.1mM) is 1 ± 0.041; the NP40-soluble protein abundance (concentration: 0.5mM) worked out at 0.953 ± 0.1; the NP40-soluble protein abundance (concentration: 1mM) came to 0.979 ± 0.038; the NP40-soluble protein abundance (concentration: 2mM) was 0.938 ± 0.059; the NP40-soluble protein abundance (concentration: 4mM) was 0.851 ± 0.066; the NP40-soluble protein abundance (concentration: 6mM) is 0.952 ± 0.01. In addition, the NP40-soluble protein abundance is, setting by setting: (concentration: 8mM) 0.858 ± 0.076; (concentration: 10mM) 0.898 ± 0.011.
For “B4DJL6|Q96SY0|B4DVT3|H3BRY6|Q96SY0-3|Q96SY0-4 (UniProt Q96SY0)”, the NP40-soluble protein abundance (concentration: 0.1mM) is 1.03 ± 0.049; the NP40-soluble protein abundance (concentration: 0.5mM) worked out at 1.03 ± 0.035; the NP40-soluble protein abundance (concentration: 1mM) was found to be 1.03 ± 0.064; the NP40-soluble protein abundance (concentration: 2mM) stood at 1.07 ± 0.051; the NP40-soluble protein abundance (concentration: 4mM) is 1.03 ± 0.058; the NP40-soluble protein abundance (concentration: 6mM) was determined as 1.09 ± 0.025. In addition, the NP40-soluble protein abundance came to 1.07 ± 0.086 (concentration: 8mM) and 1.05 ± 0.066 (concentration: 10mM).
Consider A9IYQ1|Q9NTI5|Q9NTI5-2 (UniProt Q9NTI5), for which the NP40-soluble protein abundance came to 1.01 ± 0.015 (concentration: 0.1mM); 1.03 ± 0.024 (concentration: 0.5mM); 1.01 ± 0.015 (concentration: 1mM); 0.995 ± 0.036 (concentration: 2mM); 1.01 ± 0.035 (concentration: 4mM); 1.01 ± 0.052 (concentration: 6mM). In addition, the NP40-soluble protein abundance runs as follows: (concentration: 8mM) 1.02 ± 0.08; (concentration: 10mM) 0.992 ± 0.041.

For the origin of these results see the supplement of paper PMC6411743.
